Assay results: PubChem BioAssay AID2283170 (EPA ToxCast)
Records with an inconclusive call do not appear. Active and inactive are the calls of the source. Rule for the calls: active = hit-call score of the fitted dose curve at least 0.9, where 1 is the maximum; inconclusive = response in the unintended direction; inactive = score below 0.9.

Each compound was assayed against human Lymphocyte-cell Factor Kinase (Lck), LCK (gene 3932) (UniProt P06239) (assay: NVS_ENZ_hLck: NovaScreen (NVS) Enzymatic Assay for human Lymphocyte-cell Factor Kinase (Lck)).
Chain of human Lymphocyte-cell Factor Kinase (Lck), LCK (gene 3932) (P06239 whole entry, looked up): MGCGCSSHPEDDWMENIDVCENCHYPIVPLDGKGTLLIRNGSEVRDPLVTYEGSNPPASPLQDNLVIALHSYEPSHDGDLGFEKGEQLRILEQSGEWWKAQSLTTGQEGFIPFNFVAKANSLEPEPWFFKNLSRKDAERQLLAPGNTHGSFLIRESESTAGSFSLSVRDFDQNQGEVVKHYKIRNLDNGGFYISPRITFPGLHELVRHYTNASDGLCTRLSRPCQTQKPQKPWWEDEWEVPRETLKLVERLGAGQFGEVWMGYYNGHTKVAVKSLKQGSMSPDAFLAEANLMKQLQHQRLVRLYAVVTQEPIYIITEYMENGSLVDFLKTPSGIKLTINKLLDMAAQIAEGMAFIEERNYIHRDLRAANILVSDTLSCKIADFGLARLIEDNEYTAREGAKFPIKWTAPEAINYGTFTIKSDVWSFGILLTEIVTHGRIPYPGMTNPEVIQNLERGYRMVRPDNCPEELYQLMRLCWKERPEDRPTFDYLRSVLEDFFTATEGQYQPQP
Procedure: NVS_ENZ_hLck is a biochemical, single-readout assay that uses extracted gene-proteins in a cell-free assay. Measurements were taken 1 hour after chemical dosing in a 384-well plate.NVS_ENZ_hLck is one of one assay component(s) measured or calculated from the NVS_ENZ_hLck assay. It is designed to make measurements of enzyme activity, a form of enzyme reporter, as detected with fluorescence intensity signals by Fluorescence and electrophoretic mobility shift technology.Data from the assay component NVS_ENZ_hLck was analyzed into 1 assay endpoint. This assay endpoint, NVS_ENZ_hLck, was analyzed in the positive analysis fitting direction relative to DMSO as the negative control and baseline of activity. Using a type of enzyme reporter, loss-of-signal activity can be used to understand changes in the enzymatic activity as they relate to the gene LCK. Furthermore, this assay endpoint can be referred to as a primary readout, because this assay has produced […] where this one serves a enzymatic activity function. To generalize the intended target to other relatable targets, this assay endpoint is annotated to the kinase intended target family, where the subfamily is non-receptor tyrosine kinase.
Binding assays used specific radioligands (tritiated, iodinated) with non-radioactive competitive displacement ligands in agonist or antagonist protocols (as indicated) and various reference compounds and inhibitors to titrate specific binding to receptors and transporters. Most enzyme assays (CYPs, kinases, phosphatases, proteases, HDACs) used recombinant protein and specific substrates (fluorescence mostly, some colorimetric and radioactive) and inhibitors, followed by a biochemical separation of substrate and product. All assays for the biochemical HTS were initially run in duplicate at a single concentration (10 uM for CYP450 assays and 25 uM for all others). Assay-chemical combinations meeting a pre-defined threshold (e.g., 30% inhibition and other criteria defined below) were then run in singleton concentration-response format with maximum concentration of 20 uM for CYPs and 50 uM for all others. Each assay was run with positive and negative controls, and concurrent controls on every plate. The follow-up (secondary) screen tested active chemical-pairs in concentration series, as well as a few additional assays not tested in the primary screen, some selected negative inactives, and several cases re-run in the concentration series for confirmatory purposes.
In the case of `O=C(Nc1ccc([N+](=O)[O-])cc1Cl)c1cc(Cl)ccc1O`, the outcome is reported as “inactive”.
With `c1ccc2[nH]c(-c3cscn3)nc2c1` the outcome was “inactive”.
`S=C([S-])NCCNC(=S)[S-].[Mn+2]` was tested, and the outcome was “inactive”.
In the case of `c1ccc(Nc2ccccc2)cc1`, the AC50 is reported as 10.6 µM (active).
